# In the library only some 1.7% were active in any assay of this set; here they are far more common.
# LANA-H2A inh: blockers of LANA interaction with H2A/H2B – biochemical, FP readout, HTS, primary screen. Protein LANA1 (Human herpesvirus 8 type P (isolate GK18)), Q9QR71. cell-free LANA-H2A/H2B peptide, fluorescence polarization. inhibition, % (no concentration beside the values). actives 0.6% (n = 320,000); in the data active means inhibition mostly above about 10%, no sharp cut-off; inactive means mostly below about 6.7%
# HDAC3 inh: HDAC3 deacetylase inhibitors, primary screen, biochemical, fluorescence, cell-free homogeneous; Histone deacetylase 3 (Homo sapiens), O15379; recombinant HDAC3, fluorogenic peptide/trypsin coupled; inhibition, % at 8.3 µM; actives 0.15% (n = 320,000); in the data active means inhibition above about 26%, passing the limit was not always enough; inconclusive means no clear call, values can overlap the other calls
# Target sequence (O15379 whole entry, looked up): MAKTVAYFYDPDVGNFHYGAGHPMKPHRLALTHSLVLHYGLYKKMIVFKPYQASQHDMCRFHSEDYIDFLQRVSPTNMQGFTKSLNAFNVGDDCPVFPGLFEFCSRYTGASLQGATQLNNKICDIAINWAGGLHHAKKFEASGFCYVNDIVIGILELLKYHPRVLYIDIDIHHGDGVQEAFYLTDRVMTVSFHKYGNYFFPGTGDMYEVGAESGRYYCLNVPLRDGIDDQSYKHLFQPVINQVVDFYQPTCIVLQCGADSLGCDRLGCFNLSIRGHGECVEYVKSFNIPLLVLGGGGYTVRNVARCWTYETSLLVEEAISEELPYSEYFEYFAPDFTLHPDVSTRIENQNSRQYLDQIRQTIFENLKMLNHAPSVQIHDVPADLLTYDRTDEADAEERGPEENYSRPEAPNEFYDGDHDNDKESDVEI
# CTSL1 counter: Fasciola hepatica cathepsin L1 inhibitors, primary screen, counter-screen for PFM18AAP inhibitor project, biochemical, QFRET, fluorogenic peptide substrate; recombinant F. hepatica cathepsin L1, Z-Leu-Arg-MCA fluorescence; inhibition, % at 5.96 µM; actives 0.49% (n = 300,000);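 active means inhibition above the mean of all tested compounds plus 3 SD, set per screening campaign, cut at about 17% in these data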;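 further: 0% = plate median of test compound wells and 100% = 1 µM Z-Phe-Ala-diazomethylketone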
# m5-HT2A agonist: mouse Htr2a agonists via beta-arrestin recruitment, primary screen, cell-based, luminescence. 5-hydroxytryptamine receptor 2A (Mus musculus), P35363. CHO-K1 mHTR2A beta-arrestin complementation; percent of 30 µM serotonin response. activation, % at 7.6 µM. actives 0.66% (n = 360,000);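 active means activation above a run cutoff, the mean activation of all tested compounds plus 3 SD, cut at about 14% in these data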;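 further: 0% = plate median of compound wells and 100% = 30 µM serotonin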
# OPRM1 ag: OPRM1 agonists via beta-arrestin recruitment, confirmation, counter-screen for mouse HTR2A agonist project, cell-based, luminescence, single concentration. U2OS OPRM1 beta-arrestin PathHunter; DMSO 0%, DAMGO 9.3 µM 100%. AID 624380, 2012. actives 5.3% (n = 2,300). shares compounds with m5-HT2A agonist. activation, % at 9.3 µM;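 active means mean activation above the mean of DMSO-only wells plus 3 SD, cut at about 0.5% in these data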
# m5-HT2A ag conf: mouse HTR2A agonists, beta-arrestin recruitment, confirmation, cell-based, luminescence, CHO-K1 PathHunter, triplicate; shares compounds with m5-HT2A agonist; DMSO 0%, 30 µM serotonin 100%; activation, % at 7.6 µM; actives 19% (n = 2,300);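 active means mean activation across triplicates above the hit threshold derived in the original primary screen, cut at about 15% in these data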
# Starred values were filed as active, the others as inactive; ? = inconclusive; nt = not tested or not shown.
SMILES,LANA-H2A inh,HDAC3 inh,CTSL1 counter,m5-HT2A agonist,OPRM1 ag,m5-HT2A ag conf
COc1ccccc1-c1nc2c(c(SCC(=O)N3CCCCC3)n1)Cc1c(CO)cnc(C)c1O2,2,8,1,15*,0,-3
CC1(C)NC(=S)NC1=S,nt,nt,nt,17*,-1,-2
O=Cc1ccc(OC(=O)c2cccnc2)cc1,-3,?,4,15*,-1,-6
O=C(Nc1nnc(C2CC2)s1)c1cncc(Br)c1,4,4,nt,-2,nt,nt
Cc1cc(C)c2nc(NNC(=O)c3ccc(S(=O)(=O)N4CC(C)CC(C)C4)cc3)sc2c1 (configuration not stated),1,3,0,62*,0,-4
CCCn1c(N)c(Sc2ccc([N+](=O)[O-])cc2)c(=O)n(CCC)c1=O,8,3,2,17*,0,3
COc1ccc2[nH]cc(CCNS(=O)(=O)c3ccc(NC(C)=O)cc3)c2c1,5,5,4,31*,0,15*
CC(C)Sc1nc2sc(-c3ccccc3)cc2c(=O)n1N,-5,10,-1,2,nt,nt
CN(C)C(=O)CSc1nnc(Cc2ccc([N+](=O)[O-])cc2)o1,-1,1,0,1,nt,nt
CCN1CCN(C(=O)/C=C/c2cccc(Cl)c2)CC1,-5,0,4,-3,nt,nt
CC(C)(C)c1ccc(C(=O)Nc2ccc3c(c2)C(=O)NC3=O)cc1,5,-10,-2,16*,0,-3
O=C(O)c1ccccc1Nc1ccnc(C(F)(F)F)c1,-6,1,2,19*,-1,-1
CC1Sc2n(c3ccccc3[n+]2C)N=C1c1ccccc1 (configuration not stated),1,0,1,-3,nt,nt
CCCn1c2ccccc2c2cnn(CC(=O)NC3CCCCC3)c(=O)c21,2,?,7,4,nt,nt
CCOC(=O)c1ccc(S(=O)(=O)Nc2cc(C(C)(C)C)no2)cc1,-5,7,3,2,nt,nt
CC1CCN(c2c(NCC3CCC(C(=O)NCc4ccccc4Cl)CC3)c(=O)c2=O)CC1 (configuration not stated),2,3,0,19*,0,-4
O=S(=O)(/N=C/c1ccccc1O)c1cccs1,1,-3,-2,1,nt,nt
Cc1ccc2c(c1)C(c1ccccc1)N(C(=O)c1ccc(Br)o1)CC(=O)N2 (configuration not stated),-1,2,4,19*,0,-3
CCN(CC)CCOC(=O)C1(c2ccc(OC)c(OC)c2)CCCC1,-2,-5,0,-8,nt,nt
CCCN(CCC)CCNC(=O)c1cc2c(-c3ccc(Cl)cc3)nn(C)c2s1,0,-64,2,30*,0,51*
CCNC(=O)C1(C)CCCN(C(=O)Cc2ccc(OC)c(OC)c2)C1 (configuration not stated),nt,nt,nt,-1,nt,nt
O=C(c1ccccc1C(=O)N1CCN(c2ccccc2)CC1)N1CCN(c2ccccc2)CC1,1,5,-2,22*,-1,-9
COc1ccccc1-c1noc(-c2ccccc2)n1,0,6,3,18*,0,-4
O=C(Cc1ccccc1)NCC(=O)N/N=C/c1ccc([N+](=O)[O-])s1,3,7,4,18*,0,-1
Cc1ccc(S(=O)(=O)N2CCN(C(=O)CCC(=O)NCc3cccc(C(F)(F)F)c3)CC2)cc1,4,5,2,-3,nt,nt
SMILES,LANA-H2A inh,HDAC3 inh,CTSL1 counter,m5-HT2A agonist,OPRM1 ag,m5-HT2A ag conf
CN(CCOc1ccc(Cl)cc1)C(=O)c1cc(S(=O)(=O)N2CCOCC2)ccc1N1CCCC1,3,0,nt,19*,-1,-4
Cc1ccc(N2CCC(N3CCN(C)C(CCO)C3)CC2)cc1 (configuration not stated),-8,-10,0,-8,nt,nt
O=C(NCCCN1CCOCC1)C1CCN(S(=O)(=O)c2ccccc2)CC1,-1,-7,0,-6,nt,nt
Cc1ccc(-c2nc3c(Cl)cc(Cl)cc3c(=O)n2O)cc1,0,-2,1,-5,nt,nt
CCOC(=O)COn1c(-c2cccc(Cl)c2)nc2ccc([N+](=O)[O-])cc21,-10,13,-3,3,nt,nt
Cn1c(SCC(=O)NC(=O)NCc2ccccc2)nnc1C(F)(F)F,0,0,nt,3,nt,nt
Cc1cccc(C)c1-n1nnnc1C1(C)CCC(=O)N1c1ccc(N2CCOCC2)cc1 (configuration not stated),nt,nt,nt,-1,nt,nt
COc1ccccc1NC(=O)c1oc2ccccc2c1NC(=O)c1cc(OC)c(OC)c(OC)c1,-1,1,-2,-1,nt,nt
CC(Sc1nnnn1C)C(=O)NC1CCCC1 (configuration not stated),-1,-2,nt,0,nt,nt
O=C(c1ccco1)N1CCN(Cc2ccccc2F)CC1,-3,-4,3,20*,0,76*
CC(=O)Nc1cn(-c2ccccc2)nc1-c1ccccc1,-4,1,-5,0,nt,nt
COC(=O)c1cn(Cc2cc(OC)ccc2OC)cc(F)c1=O,0,0,0,3,nt,nt
CN(CCCC1CCCC1)C(=O)CCc1nnc(-c2ccccc2)o1,2,0,0,-5,nt,nt
CC1CN(S(=O)(=O)c2cc(C(=O)N3CCCCC3C)ccc2Cl)CC(C)O1 (configuration not stated),-1,-3,nt,2,nt,nt
CC(NC(=O)Cn1c(=O)oc2cc(S(=O)(=O)N3CCCC3)ccc21)c1ccccc1 (configuration not stated),nt,nt,-1,18*,-1,-5
OCCNc1ncnc2c1c(-c1ccccc1)c(-c1ccccc1)n2Cc1ccco1,-3,-22,0,14*,-1,-3
N#CC1(NC(=O)COC(=O)c2cc([N+](=O)[O-])ccc2N2CCOCC2)CCCCC1,-1,4,-17,0,nt,nt
Cc1ccc(Nc2nc(N3CCOCC3)nc(N3CCOCC3)n2)cc1,-2,0,-2,-2,nt,nt
CCCS(=O)(=O)NC(=O)C1(C)CCCN(C(=O)c2ccccc2C(F)(F)F)C1 (configuration not stated),nt,nt,nt,20*,0,3

# High-throughput results: PubChem, several laboratories
